TRPML1 inh: blocks the human TRPML1 channel. Q9GZU1. TRPML1-inducible cells, Ca2+ dye fluorescence, FDSS; hits give low values; inhibition of EC80 agonist-evoked calcium signal. activity change, negative = inhibition, % (no concentration beside the values). 0.02% of 390,000 active. AID 624415; in the data active = activity change below about -50%; inconclusive = between about -30% and that limit;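 also: stimulus is agonist 54-4 at its EC80 concentration; % is scaled to controls: 0 for no effect and ±100 for the full control effect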
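Calcium fluorescence in TRPML1-DL cells induced overnight with Tet: a 110 s read after compound pin addition, then a 110 s antagonist read after challenge with 54-4 at 4 uM final (EC80).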
TRPML1 agonist: human mucolipin-1 channel agonism; 0.12% of 410,000 active; TRPML1-expressing cells, Ca2+ dye fluorescence, FDSS; activation, % (no concentration beside the values); Q9GZU1; in the data active = activation above about 50%; inconclusive = mostly about 30% to 49%; also: 0% is about no effect
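Kinetic FDSS Ca2+ read in Tet-induced TRPML1-DL cells (ABD Ca8 dye plus quencher, 45-90 min RT loading): baseline, then compound, then 110 s agonist window; EC80 agonist 54-4 at 4uM final added afterwards for a 110 s antagonist window.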
KCNH2 3.1 block: blocks the human KCNH2 3.1 channel isoform | U2OS KCNH2 3.1, thallium flux FluxOr; hits give low values | activity change, % (tested at about 1.8 µM) | 0.95% of 340,000 active | AID 720553;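 active = maximum activity change below -70%; inconclusive = maximum activity change from -70% to -50%; inactive = maximum activity change above -50%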;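 also: thallium influx rate constant from kinetic fluorescence after stimulation buffer; % is scaled to controls: 0 for no effect and ±100 for the full control effect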
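Measured as rate of thallium-driven FluxOr signal in transduced U2OS cells carrying the 3.1 channel, read kinetically for 2 min upon stimulation; values are rate constants scaled to DMSO control wells.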
hERG WT inh: blocks the wildtype human KCNH2 potassium channel. Q12809. U2OS, BacMam KCNH2, thallium flux FluxOr; hits give low values. activity change, % at 1.84 µM. 0.37% of 340,000 active. AID 720551;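 active = maximum activity change below -70%; inconclusive = maximum activity change between -70% and -50%; inactive = maximum activity change above -50%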; also: % is scaled to controls: 0 for no effect and ±100 for the full control effect
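U2OS cells transduced with wild-type KCNH2 virus are loaded with FluxOr dye for 45 min, and thallium flux is measured in kinetic reads before and after stimulation buffer. Rate constants are normalized to DMSO controls.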
TRHR agonist: agonists of human TRH receptor; P34981; TRHR cells, calcium flux fluo-8, FDSS agonist mode; activation, % at 2 µM; 0.18% of 360,000 active; in the data active = activation above about 30%; also: 0% is about no effect
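TRHR-expressing cells, plated overnight in medium with 10% serum, were loaded with fluo-8 calcium dye at room temperature. After a 10 s baseline, library compound was pin-added and calcium release was recorded kinetically (ex 480/em 530) as agonist response.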
TRHR enhancer: allosteric enhancers of human TRH receptor; P34981; TRHR cells, fluo-8 calcium fluorescence, EC20 TRH enhancement; enhancement, % at 2 µM; 0.66% of 360,000 active; in the data active = enhancement above about 30%; also: 0% is about no effect
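TRHR-expressing cells loaded with fluo-8 calcium dye were read kinetically (ex 480/em 530) during compound addition, then stimulated with an EC20 of TRH (10 nM final). Enhancement of the Gq-mediated intracellular calcium response was scored.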
* marks the source's active call; other numbers are inactive results; i = inactive; u = inconclusive; x = no result given; ! = a repeat was not active. Hits are enriched below; roughly 1.7% of the tested compounds scored in any of these assays.

SMILES	TRPML1 inh	TRPML1 agonist	KCNH2 3.1 block	hERG WT inh	TRHR agonist	TRHR enhancer
COc1ccnc(Oc2cc(Cl)cc(Cl)c2)c1C#N	-13	1	16	2	0	0
O=[N+]([O-])c1ccccc1N/N=C/c1ccccc1	x	x	-83*	-5	0	0
CCCCc1cc(=O)oc2cc(C)cc(OCC(=O)NC(Cc3ccc(Cl)cc3)C(=O)O)c12 (centres undefined)	x	x	-3	-4	0	-1
Cc1cc(C)n(-c2ccc(NC(=O)C3CCCCN3Cc3cccc4c3OCO4)cc2)n1 (centres undefined)	0	1	-1	6	0	30*
COC(=O)c1ccc(NC(=O)CSc2nnc(-c3cccnc3)o2)cc1	2	0	11	-2	0	6
COc1cccc(C(=O)NC(C)C(c2cccs2)N2CCN(C)CC2)c1 (centres undefined)	1	1	-72*	-5	0	-5
CC(=O)c1cc(NC(=O)c2ccc(Cl)cc2)c(=O)oc1/C=C/N(C)C	-8	u	-3	-1	39*	-3
CC(C)C(=O)Nc1ccc(C(=O)NNC(=O)CCc2ccccc2)cc1	11	0	-76*	-17	1	-1
COC(=O)c1ccc2c(c1)C(C)(C)C(/C=C/c1ccccc1O)=[N+]2C	8	16	-10	0	0	1
CCCCN1C(=O)C(=O)N(CC(=O)Nc2cc(S(=O)(=O)N(C)C)ccc2C)C1=O	-11	1	12	3	0	-2
Cc1ccc(S(=O)(=O)N(CC(=O)NC2CC2)c2ccc(C)c(Cl)c2)cc1	12	0	-17	-3	0	5
Cc1cccc([S+](=O)([O-])NC2CCN(C#N)CC2)c1	x	x	x	x	1	-1
Cc1ccc(N(CC(O)CN2CCCCC2)S(=O)(=O)c2ccccc2[N+](=O)[O-])cc1 (centres undefined)	-4	-1	-4	8	1	-2
CCOc1cc(S(=O)(=O)N2CCN(S(=O)(=O)CC)CC2)c(OCC)cc1-n1cnnn1	-14	0	-15	-2	0	-2
Cc1ccccc1CC(=O)NC1CCCCCC1	-54*	1	-14	3	0	-2
Cc1ccc(NCc2ccc(O)c3ncccc23)cc1C	8	-1	3	i	0	-3
COCCCn1c(=O)c2ccccc2n(Cc2ccc(C)cc2)c1=O	-5	0	-123*	7	0	-4
O=C(CNC(=O)c1ccccc1)OCN1C(=O)c2ccccc2C1=O	9	-1	14	-12	x	x
O=C(NC1CCCCCCC1)c1ccc(Br)o1	5	-1	-199*	-11	-1	1
CCOC(=O)c1cn(CC(=O)Nc2ccc(C)cc2)nn1	-3	0	-1	0	0	-13
CN1C(=O)CC(c2ccco2)Sc2ccccc21 (centres undefined)	-4	0	-3	-6	0	35*
C=CCn1c(N)cc(=O)nc1SCC(=O)Nc1ccc(C)cc1	-10	0	10	-7	0	39*
CCOc1ccc(CSC2=NCCN2)cc1[N+](=O)[O-]	-9	0	-91*	8	1	0
COc1ccccc1N1CCN(C2CCCCC2NS(=O)(=O)c2ccc(Cl)cc2)CC1 (centres undefined)	82	0	u	4	46*	-16
Nc1nonc1OCCN1CCN(c2ccc([N+](=O)[O-])c3cccnc23)CC1	10	2	-30	2	-1	-2
CCc1cc(=O)n2[nH]c(-c3ccccc3)c(-c3ccccc3)c2n1	2	1	23	2	0	16
O=C(NCC1CC1)c1csc([C@@H]2O[C@H](CO)[C@H](O)[C@H](O)[C@H]2O)n1	x	-1	x	x	x	x

Screens deposited in PubChem by National Center for Advancing Translational Sciences (NCATS).
